From PubChem BioAssay (NCI)
This is part of a sample that, as a whole, favours compounds with a hit. Of some 83,000 tested, about 20% had one in any assay.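 Negative percent growth values reflect cell death: -40 means 40% of the cells present at the start died, and -100 means all died.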 Unmarked numbers belong to inactive results. The source made the active and inactive calls. The calls were made as follows: active = growth percent below 10; inactive = the rest.

The compounds below were run on UACC-257 melanoma (assay: NCI-60 one-dose screen, 48 h (100 = growth as untreated, 0 = no growth, -100 = all killed)). Conditions: 10 µM unless noted.

First: c1cnc2[nH]cc(-c3csc(-c4cn(CCCCN5CCCCC5)c5ccccc45)n3)c2c1
Second: O=C(CC1(O)C(=O)Nc2ccccc21)c1ccc(C(=O)NCC2CCC3(CC2)OOC2(CCCCC2)OO3)cc1 (centres undefined)
The growth of the first is higher: 112% for the first, 67.1% for the second.

First: Clc1cccc(Cl)c1Cl
Second: Cc1cc(C)c(CBr)c(C)c1
The growth of the first is lower: 86.6% for the first, 96.8% for the second.

Compared with `C[C@]12CCc3sc(-c4ccccc4O)nc3C1=CC[C@@H]1[C@@H]2CC[C@]2(C)C(=O)CC[C@@H]12`, `CCCOC(=O)N[C@H]1CCc2c(Br)c(OC)c(OC)c(OC)c2-c2ccc(SC)c(=O)cc21` is lower in growth: 107% for the first, 64.5% for the second.

With `COc1ccc(NC([Se])=NC23CC4CC(CC(C4)C2)C3)cc1` the growth was -45.5% (active).

These compounds were tested on M14 melanoma in the same assay as above. Conditions: 10 µM unless noted.

For `CCCC[C@H](NC(=O)[C@H]1CCCN1C)C(=O)N(C)[C@H](C[C@@H](OC(C)=O)c1nc(C(=O)N[C@@H](Cc2ccccc2)C[C@H](C)C(=O)OCC)cs1)C(C)C`, the growth was -12% (active).
For `COc1ccc2c(c1)c(-c1nc(-c3c[nH]c4ncccc34)cs1)cn2CCCCN1CCCCC1`, the growth was -88% (active).
In the case of `COC(=O)[C@H](Cc1ccccc1)NC(=O)c1csc([C@@H](C[C@H](C(C)C)N(C)C(=O)[C@@H](NC(=O)[C@H]2CCCN2C)C2CC2)OC(C)=O)n1`, the growth is reported as 1.22% (active).
With `Fc1ccc2c(c1)c(-c1nc(-c3c[nH]c4ncccc34)cs1)cn2CCCCN1CCCCC1` the growth was -88.5% (active).
In the case of `C/C=C(\C)C(=O)O[C@@H]1C(O)[C@H]2OC(COC(=O)CCC(=O)CCCCCC[C@H](CCCCC)O[C@@H]3OC(C)[C@H](OC(C)=O)C(O)[C@H]3O2)[C@H]1OC(=O)/C=C/c1ccccc1` (some centres undefined), the growth is reported as -13.1% (active).
`CC(=O)O[C@H](C[C@H](C(C)C)N(C)C(=O)[C@@H](NC(=O)[C@H]1CCCCN1C)C(C)(C)C)c1nc(C(=O)N[C@@H](Cc2ccccc2)C[C@H](C)C(=O)O)cs1` was tested, and the growth was 3.36% (active).
`COc1ccc(C(=O)c2cc(OC)c(OC)c(OC)c2)cc1OC(C)=O` was tested, and the growth was 4.11% (active).
With `COc1ccc(N(CC(=O)NCCC[Te]c2ccccc2)C(=O)CNC(=O)OC(C)(C)C)cc1` the growth was 9.09% (active).
With `COC(=O)[C@@H](C)C[C@H](Cc1ccccc1)NC(=O)c1csc([C@@H](C[C@H](C(C)C)N(C)C(=O)[C@@H](NC(=O)[C@H]2CCCCN2C)C(C)C)OC(C)=O)n1` the growth was -32.1% (active).
With `CCOC(=O)CCC(NC(=O)C(Cc1ccc(N(CCCl)CCCl)cc1)NC=O)C(=O)OCC` (centres undefined) the growth was -62.9% (active).
In the case of `COc1ccc(NC([Se])=NC23CC4CC(CC(C4)C2)C3)cc1`, the growth is reported as -6.57% (active).
`CCCOC(=O)N[C@H]1CCc2c(Br)c(OC)c(OC)c(OC)c2-c2ccc(SC)c(=O)cc21` was tested, and the growth was -26.3% (active).

Compared with `C[C@]12CC[C@H]3[C@@H](CC[C@]4(O)C[C@@H](O[C@@H]5O[C@H](CO)[C@@H](O[C@@H]6OC[C@@H](O)[C@H](O)[C@H]6O)[C@H](O)[C@H]5O)CC[C@]34C=O)[C@@]1(O)CC[C@@H]2C1=CC(=O)OC1`, `COC(=O)[C@]12CCC(C)(C)C[C@H]1[C@H]1C(=O)C[C@@H]3[C@@]4(C)C[C@@]5(CC(C)(C)[C@@H]4CC[C@@]3(C)[C@]1(C)CC2)OO[C@@](C)(C(F)(F)F)O5` is higher in growth: 23.8% for the first, 99.2% for the second.

Compared with `c1cc2c(c3c1CCNC3)OCO2`, `CCc1ccccc1[C@@H]1C[C@]2(C)CCO[C@@H]2OO1` is higher in growth: 101% for the first, 104% for the second.

Going from `O=C(Nc1ccncc1F)c1cn(CC2CC2)c2ccccc12` to `CCn1c2ccccc2c2cc(C(=O)c3cccc4c3CCCN4)ccc21`, the growth falls from 108% to 96.9%.

Going from `COP(=S)(N1CC1)N1CC1` to `COc1ccc(/C(C)=C(\c2ccc(OCCN3CCOCC3)cc2)c2ccc(OC(=O)Cc3ccccc3)cc2)cc1`, the growth rises from 99.5% to 104%.

Compared with `CC[C@H](C)[C@@H]1OC(=O)C(C)(C)[C@H](O)[C@H](Cc2ccccc2)OC(=O)[C@H](C(C)C)OC(=O)[C@@H](NC(=O)c2cccc(NC=O)c2O)[C@@H](C)OC1=O`, `COC(=O)[C@@H](C)C[C@H](Cc1ccccc1)NC(=O)c1csc([C@@H](C[C@H](C(C)C)N(C)C(=O)[C@@H](NC(=O)C23CC(NC(C)=O)(C2)C3)C2CC2)OC(C)=O)n1` is lower in growth: 62.8% for the first, 41% for the second.

First: NC(=O)CNc1ccc([As]=[As]c2ccc(NCC(N)=O)cc2)cc1 (centres undefined)
Second: O=C(CC1(O)C(=O)Nc2ccccc21)c1ccc(C(=O)NCC2CCC3(CC2)OOC2(CCCCC2)OO3)cc1 (centres undefined)
The growth of the first is lower: 57.7% for the first, 85.7% for the second.

First: Fc1ccc2c(c1)c(-c1nc(-c3c[nH]c4ncccc34)cs1)cn2CCN1CCOCC1
Second: c1cnc2[nH]cc(-c3csc(-c4cn(CCCCN5CCCCC5)c5ccccc45)n3)c2c1
The growth of the first is lower: 41.6% for the first, 50.2% for the second.

Compared with `O=C([O][Hg][CH2]C1COCC([CH2][Hg][O]C(=O)c2ccccc2)O1)c1ccccc1` (centres undefined), `O=C(CC1(O)C(=O)N(Cc2ccccc2)c2ccc(F)cc21)c1ccc(C(=O)NCC2CCC3(CC2)OOC2(CCCCC2)OO3)cc1` (centres undefined) is lower in growth: 71.7% for the first, 15.3% for the second.

Compared with `O=[N+]([O-])CC(c1ccccc1Cl)c1c(-c2ccccc2)[nH]c2ccccc12` (centres undefined), `Cc1ccc2c(C(C[N+](=O)[O-])c3cccs3)c(-c3ccccc3)[nH]c2c1` (centres undefined) is lower in growth: 21.3% for the first, 19.4% for the second.

Going from `Cc1cc(N(CCCl)CCCl)ccc1C=Nc1ccc(-c2csc(Cc3ccccc3)n2)cc1` to `O=C(CC1(O)C(=O)N(Cc2ccccc2)c2ccc(Cl)cc21)c1ccc(C(=O)NCC2CCC3(CC2)OOC2(CCCCC2)OO3)cc1` (centres undefined), the growth falls from 79.8% to 25.5%.

First: CNC(=O)Oc1ccc(N(C)C)cc1C(C)C
Second: Clc1cccc(Cl)c1Cl
The growth of the first is higher: 97.2% for the first, 94.7% for the second.

Going from `COc1ccc(/C=C\c2cc(OC)c(OC)c(OC)c2)cc1OCC(=O)Nc1nc2ccc(C(F)(F)F)cc2s1` to `C[C@]12CCc3sc(-c4ccccc4O)nc3C1=CC[C@@H]1[C@@H]2CC[C@]2(C)C(=O)CC[C@@H]12`, the growth rises from 22.3% to 106%.

For `Cc1cc(C)c(CBr)c(C)c1`, the growth was 109%.
